Hit rate of the full screen: of about 39,000 compounds, about 3,300 (8.5%) were called active. The entries come from a sample that favours actives as a whole.
Each compound was assayed on HepG2 (assay: cytotoxicity call (relative viability < 0.9)). Settings: 10 µM.
In the case of `C[C@@H]1CN([C@@H](C)CO)C(=O)c2cccc(NS(C)(=O)=O)c2O[C@H]1CN(C)S(=O)(=O)c1cn(C)cn1`, the cytotoxicity call is reported as “inactive”. `Cc1noc(C)c1S(=O)(=O)N(C)C[C@H]1Oc2ccc(NC(=O)CCN3CCOCC3)cc2CC(=O)N([C@@H](C)CO)C[C@H]1C` was tested, and the cytotoxicity call was “inactive”. In the case of `Cc1cc(O)c2c(c1)C(=O)c1cccc(O)c1C2=O`, the cytotoxicity call is reported as “inactive”. For `O=C(Nc1ccc(C(F)(F)F)cc1)Nc1ccc2c(c1)[C@@H]1C[C@H](CC(=O)N3CCc4ccccc4C3)O[C@H](CO)[C@@H]1O2`, the cytotoxicity call was “inactive”. In the case of `COc1ccc(NC(=O)N(C)C[C@H]2OCCCC[C@H](C)Oc3ccc(NC(=O)CCC(F)(F)F)cc3C(=O)N([C@H](C)CO)C[C@@H]2C)cc1`, the cytotoxicity call is reported as “inactive”. For `C[C@H]1CN([C@@H](C)CO)C(=O)c2cc(NC(=O)CCCCCC(=O)Nc3ccccc3N)ccc2O[C@H]1CN(C)Cc1ccc(Oc2ccccc2)cc1`, the cytotoxicity call was “inactive”. With `CC(=O)N1[C@H](CO)[C@@H](c2ccccc2)[C@@H]1CNC(=O)CN1CCOCC1` the cytotoxicity call was “inactive”. In the case of `COc1ccc(CN(C)C[C@H]2OCCCC[C@@H](C)Oc3ccc(NC(=O)Nc4ccc(F)cc4)cc3C(=O)N([C@@H](C)CO)C[C@@H]2C)cc1`, the cytotoxicity call is reported as “active”. With `C[C@H](CO)N1C[C@H](C)[C@@H](CN(C)Cc2ccc(C(F)(F)F)cc2)Oc2ccc(NC(=O)Cc3ccccc3)cc2CC1=O` the cytotoxicity call was “inactive”. For `COc1ccc(NC(=O)Nc2ccc3c(c2)C(=O)N([C@@H](C)CO)C[C@H](C)[C@H](CN(C)Cc2ccc(C(F)(F)F)cc2)O3)cc1`, the cytotoxicity call was “inactive”. In the case of `CN(CP(=O)(O)CN1CCOCC1)S(C)(=O)=O`, the cytotoxicity call is reported as “inactive”. With `C[C@@H]1CN([C@@H](C)CO)C(=O)c2cc(NS(=O)(=O)c3cccs3)ccc2O[C@@H](C)CCCCO[C@H]1CN(C)Cc1ccc(C(F)(F)F)cc1` the cytotoxicity call was “inactive”. `Nc1ncnc2c1ncn2[C@H]1O[C@@H](COP(=O)(O)OP(=O)(O)OP(=O)(O)O)[C@@H](O)[C@@H]1O` was tested, and the cytotoxicity call was “inactive”. `O=C1CCc2cc(OCCCCc3nnnn3C3CCCCC3)ccc2N1` was tested, and the cytotoxicity call was “inactive”. `COC1CC(OC2C(C)=CCC3CC(CC4(CCC(C)C(C5CCCCC5)O4)O3)OC(=O)C3C=C(C)C(=NO)C4OCC(=CC=CC2C)C34O)OC(C)C1O` (configuration not stated) was tested, and the cytotoxicity call was “active”. For `CN1C(=O)c2cc(NC(=O)c3ccc(C(F)(F)F)cc3)ccc2OC[C@@H]2O[C@@H](CC(=O)NC3Cc4ccccc4C3)CC[C@H]21`, the cytotoxicity call was “inactive”. In the case of `C[C@@H]1CCCCO[C@@H](CN(C)C(=O)C2CCCCC2)[C@@H](C)CN([C@H](C)CO)C(=O)c2cc(NS(=O)(=O)c3cccs3)ccc2O1`, the cytotoxicity call is reported as “active”. In the case of `COc1ccc(CN(C)C[C@@H]2OCCCC[C@H](C)Oc3ccc(NC(=O)Nc4ccc(F)cc4)cc3C(=O)N([C@H](C)CO)C[C@H]2C)cc1`, the cytotoxicity call is reported as “inactive”. For `C[C@@H]1CN([C@H](C)CO)C(=O)CCCn2cc(nn2)CO[C@H]1CN(C)S(=O)(=O)c1ccc2ccccc2c1`, the cytotoxicity call was “inactive”. `Cc1noc(C)c1NC(=O)Nc1ccc2c(c1)CC(=O)N([C@H](C)CO)C[C@@H](C)[C@@H](CN(C)S(C)(=O)=O)O2` was tested, and the cytotoxicity call was “inactive”. In the case of `C[C@@H]1CN([C@H](C)CO)C(=O)c2cc(NC(=O)Nc3ccccc3)ccc2O[C@@H](C)CCCCO[C@@H]1CN(C)Cc1ccc(C(F)(F)F)cc1`, the cytotoxicity call is reported as “active”. With `COc1ccc(S(=O)(=O)N(C)C[C@H]2Oc3ccc(NS(=O)(=O)c4ccccc4)cc3C(=O)N([C@H](C)CO)C[C@@H]2C)cc1` the cytotoxicity call was “inactive”. In the case of `O=C(NCC[C@H]1CC[C@H](NS(=O)(=O)c2cccc(F)c2)[C@H](CO)O1)C1CC1`, the cytotoxicity call is reported as “inactive”. In the case of `C[C@H](CO)N1C[C@H](C)[C@H](CN(C)Cc2ccc(C(F)(F)F)cc2)Oc2c(NS(C)(=O)=O)cccc2C1=O`, the cytotoxicity call is reported as “inactive”. In the case of `CC(N)(Cc1ccc(O)c(O)c1)C(=O)O` (configuration not stated) [listing 2 of 2 here], the cytotoxicity call is reported as “active”. `Nc1ccn(C2OC(CO)C(O)C2O)c(=O)n1` (configuration not stated) was tested, and the cytotoxicity call was “inactive”. In the case of `C[C@H](CO)N1C[C@H](C)[C@H](CN(C)Cc2ccc(-c3ccccc3)cc2)Oc2ccc(NS(=O)(=O)c3ccc(Cl)cc3)cc2C1=O`, the cytotoxicity call is reported as “active”. For `CC(N)(Cc1ccc(O)c(O)c1)C(=O)O` (configuration not stated) [listing 1 of 2 here], the cytotoxicity call was “inactive”. For `O=C1N[C@H](Cc2c[nH]c3ccccc23)COC(=O)[C@@H](Cc2ccc(F)cc2)CCC=CC[C@H]1CC(=O)N(CCO)Cc1ccccc1`, the cytotoxicity call was “active”. For `O=C(C[C@H]1CC[C@@H]2[C@H](COC[C@H](O)CN2S(=O)(=O)c2cccc(F)c2)O1)NCc1ccncn1`, the cytotoxicity call was “inactive”. `CN1CCN(C(=O)C[C@H]2CC[C@H]3[C@H](COc4ccc(NC(=O)C5CCOCC5)cc4C(=O)N3C)O2)CC1` was tested, and the cytotoxicity call was “inactive”. `COCCc1ccc(OCC(O)CNC(C)C)cc1.O=C(O)C(O)C(O)C(=O)O` (configuration not stated) was tested, and the cytotoxicity call was “inactive”. In the case of `C[C@H](CO)N1C[C@H](C)[C@H](CN(C)C(=O)NC2CCCCC2)Oc2ccc(NC(=O)Nc3cccc4ccccc34)cc2CC1=O`, the cytotoxicity call is reported as “inactive”. In the case of `C[C@H]1CN([C@@H](C)CO)C(=O)c2cc(NS(=O)(=O)c3cn(C)cn3)ccc2O[C@@H]1CN(C)S(=O)(=O)c1ccc(F)cc1`, the cytotoxicity call is reported as “inactive”. For `COCC(=O)N1C[C@H](C)[C@H](OC)CN(C)C(=O)c2ccc(NC(=O)c3ccc(OC)cc3)cc2OC[C@@H]1C`, the cytotoxicity call was “inactive”. `COc1ccc(NC(=O)Nc2ccc3c(c2)C(=O)N([C@@H](C)CO)C[C@@H](C)[C@H](CN(C)S(=O)(=O)c2ccc(C)cc2)OCCCC[C@@H](C)O3)cc1` was tested, and the cytotoxicity call was “inactive”. `COc1ccc(S(=O)(=O)N(C)C[C@@H]2Oc3c(NC(=O)c4cc(C)nn4C)cccc3C(=O)N([C@H](C)CO)C[C@H]2C)cc1` was tested, and the cytotoxicity call was “inactive”. In the case of `C[C@@H]1CN([C@@H](C)CO)S(=O)(=O)c2ccc(C#CCN(C)C)cc2O[C@H]1CN(C)Cc1ccc(F)cc1`, the cytotoxicity call is reported as “inactive”. For `C[C@H]1CN([C@@H](C)CO)C(=O)Cc2cc(NC(=O)Nc3ccc(F)cc3)ccc2O[C@@H]1CN(C)Cc1ccc(-c2ccccc2)cc1`, the cytotoxicity call was “active”. For `O=C(/C=C/c1cccc(-c2cn(-c3cccc(C(=O)N4CCC5(CC4)C(=O)NCN5c4ccccc4)c3)nn2)c1)NO`, the cytotoxicity call was “inactive”. In the case of `C[C@@H]1CN([C@@H](C)CO)C(=O)c2cccc(NC(=O)Nc3ccc(C(F)(F)F)cc3)c2O[C@@H]1CN(C)C(=O)NC1CCCCC1`, the cytotoxicity call is reported as “inactive”. For `C[C@@H]1CCCCO[C@H](CN(C)Cc2ccncc2)[C@@H](C)CN([C@H](C)CO)C(=O)c2cc(NC(=O)Nc3ccccc3)ccc2O1`, the cytotoxicity call was “inactive”. With `CC#CCn1c(N2CCC[C@@H](N)C2)nc2c1c(=O)n(Cc1nc(C)c3ccccc3n1)c(=O)n2C` the cytotoxicity call was “active”. For `C[C@@H]1CN([C@H](C)CO)C(=O)Cc2cc(NS(=O)(=O)c3cn(C)cn3)ccc2O[C@@H]1CN(C)Cc1ccc2c(c1)OCO2`, the cytotoxicity call was “inactive”. With `COc1ccc(NC(=O)Nc2ccc3c(c2)C(=O)N([C@@H](C)CO)C[C@@H](C)[C@@H](CN(C)Cc2ccc(C(=O)O)cc2)OCCCC[C@@H](C)O3)cc1` the cytotoxicity call was “inactive”. `COCCc1nc2c(c(=O)n(C)c(=O)n2C)n1C` was tested, and the cytotoxicity call was “inactive”. With `C[C@@H]1CN([C@H](C)CO)C(=O)Cc2cc(NC(=O)Nc3cccc4ccccc34)ccc2O[C@@H]1CN(C)Cc1ccc(C(=O)O)cc1` the cytotoxicity call was “inactive”. With `CC(=O)Nc1ncc([N+](=O)[O-])s1` the cytotoxicity call was “inactive”. `COc1cc(OC)c2c(c1)OC(c1ccccc1)CC2=O` (configuration not stated) was tested, and the cytotoxicity call was “inactive”. In the case of `C[C@H](CO)N1C[C@H](C)[C@H](CN(C)Cc2ccc(Oc3ccccc3)cc2)Oc2ccc(NC(=O)Nc3ccc(C(F)(F)F)cc3)cc2C1=O`, the cytotoxicity call is reported as “active”. `[N-]=[N+]=Nc1ccccc1C[C@@]1(C(=O)NCc2ccccc2)N=C(c2ccc(OCCCO)cc2)O[C@@H]1c1ccccc1` was tested, and the cytotoxicity call was “inactive”. In the case of `COc1ccc(S(=O)(=O)N(C)C[C@@H]2Oc3ccc(NC(=O)NC(C)C)cc3CC(=O)N([C@H](C)CO)C[C@@H]2C)cc1`, the cytotoxicity call is reported as “inactive”.

Source: the antibiotic and cytotoxicity screens of Wong et al. (2023)
